Sampled rows, rich in hits. Any-hit rate of the full collection: about 19%.
MARV entry inh – blocks Marburg virus binding to or entry into cells | Marburg virus pseudotyped entry inhibition, cell reporter | Potency, µM (series often up to 37.8 µM), without a hit: at the top dose activity change, negative = inhibition, actives largely listed as inhibitors | actives 1.8% (n = 300,000) | AID 540276; calls by dose curve; tested in HEK293 cells; further: potency means the concentration at half of the fitted maximal effect; on the % scale 0 is the no-effect control and ±100 the full control effect
CHX counter – affects cycloheximide protein synthesis inhibition readout, counter-screen; actives 12% (n = 300,000); AID 2314; cell reporter, cycloheximide protein synthesis inhibition counterscreen; max response, %; in the data active means max response mostly above about 13%, no sharp cut-off; inactive means mostly below about 14%; further: read at 38.3 µM for the half of the compounds with a filed dose; 0% is about no effect
Pf growth 96h – inhibits malaria parasite growth, 96 h; P. falciparum luciferase reporter growth, 96 h; AID 504834; actives 6.9% (n = 320,000); Potency, µM (titrated, usually from 28.7 µM), for inactives: at the highest dose activity change, negative = inhibition, hits mostly inhibitors; further: potency means the concentration at half of the fitted maximal effect; on the % scale 0 is the no-effect control and ±100 the full control effect
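P. falciparum expressing integrated firefly luciferase grown in erythrocytes (2% hematocrit, 0.05% parasitemia final) with compounds for 96 hours at 37 C, 5% CO2. Growth inhibition read as loss of luminescence after adding luciferase detection reagent.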
Pf growth 48h – inhibits P. falciparum growth in the first generation, 48 h; P. falciparum luciferase growth in erythrocytes, 48 h; Potency, µM (doses to about 28.7 µM), for the others: top-dose activity change, negative = inhibition, most hits filed as inhibitors; actives 5.9% (n = 310,000); AID 504832; further: potency means the concentration at half of the fitted maximal effect; on the % scale 0 is the no-effect control and ±100 the full control effect
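Cell-based growth assay: transgenic P. falciparum expressing firefly luciferase, cultured in red cells within RPMI 1640 containing 0.5% w/v Albumax, 24 mM bicarbonate and gentamycin. A drop in luciferase activity indicates inhibition.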
Shiga inhibitor – Shiga toxin inhibition; Vero cells, Shiga toxin protein synthesis inhibition reporter; inhibition, % at 38.7 µM; actives 9.2% (n = 290,000); AID 2315; in the data active means inhibition mostly above about 28%, no sharp cut-off; inactive means mostly below about 43%; further: 0% is about no effect
Lassa entry inh – blocks Lassa virus binding to or entry into cells; Lassa virus pseudotype entry inhibition, cell reporter; Potency, µM (doses to about 37.9 µM), without a hit: at the highest dose activity change, negative = inhibition, usual class: inhibitors; actives 1.2% (n = 300,000); calls by dose curve; tested in HEK293 cells; further: potency means the concentration at half of the fitted maximal effect; on the % scale 0 is the no-effect control and ±100 the full control effect; nearly all actives have a fitted effect of over 50% in size
* hit, by the source's call; ? = inconclusive; . = no result given; ! = a repeat was not active; [ ] = another dose, or the depositor's remark. Unless noted, the call rests on the fitted dose curve; in most records, active means well fitted inhibition curve with a large enough effect; inconclusive means small, poorly fitted or top-dose-only effect, or another doubt; inactive means no such curve, though single readings can be large or run the other way.

SMILES	MARV entry inh	CHX counter	Pf growth 96h	Pf growth 48h	Shiga inhibitor	Lassa entry inh
COc1cccc(C(=O)Nc2ccc(-c3nc4ccccc4s3)cc2Cl)c1	.	.	.	.	.	7.9%[46.1 µM]
COc1ccc(N2CCN(S(=O)(=O)c3c(C)nc4sccn4c3=O)CC2)cc1	.	-2.6	4.15µM*	4.6%	2.7	.
Cc1ccc(NC(=O)Cc2noc3ccccc23)nc1	-9.2%	23.1*	85.4%	51.8%	59.3*	4.1%
Nc1nc2c(Cl)ccc(Cl)c2s1	-2.9%[46.1 µM]	-4.1	8.28µM*	?	31.6	-8.5%
COc1ccc(N(CC(=O)Nc2cc(Cl)ccc2OC)S(=O)(=O)c2c(C)noc2C)cc1	?	1.3	9.28µM*	10.4µM*	-17.2	-18.9%
Cc1c(C#N)c(O)n(CCO)c(=O)c1N=Nc1ccc2c(c1)COC2=O	17.4%	26.6*	8.2%	22.4%	31.1	5.5%
CCOc1ccc(C(=O)NCC(c2cccs2)N(C)C)cc1 (stereo not given)	9.8%	35.2*	?	15.7%	28.5*	16.1%
CCc1nc(NCCCn2ccnc2)c2oc3ccccc3c2n1	5.9%	-2.7	13.1µM*	?	-4.9	6.9%
COc1ccc(-c2nn3c(-c4cccc(C)c4)nnc3s2)cc1OC	?	.	.	.	.	-30.1%[14.3 µM]
Cn1ncc2c(NNC(=O)c3ccc(Cl)c(Cl)c3)ncnc21	4.4%	8.4	?	-29.3%	13.1	-13.7%
Cn1c(N)c(-c2ccccc2)c2ccc([N+](=O)[O-])cc2c1=O	3.7%[46.1 µM]	-1.6	1.0%	?	-3.1	?
COc1ccc(N(Cc2cc3cc(OC)ccc3[nH]c2=O)C(=O)C2CCCO2)cc1 (stereo not given)	12.1%	-3.7	42.1%	?	0.1	-9.0%
COc1ccc2c(c1OC)C(=O)OC2CC(=O)O (stereo not given)	-1.4%	-1.1	.	25.6%	-10.4	5.3%
O=C(Cn1nnc2ccccc2c1=O)NC1CCCc2ccccc21 (stereo not given)	4.1%	-1.1	10.4µM*	8.2%	-5.7	?
COc1ccccc1NC(=O)c1cc2cc(Br)ccc2cc1O	.	24.4*	?	2.94µM*	85.3*	.
Nc1nc(Nc2ccccc2Cl)cc(=O)[nH]1	0.3%[46.1 µM]	-1.2	?	1.4%	-6.8	-15.4%[46.1 µM]
O=C(Nc1ccc(F)cc1F)C1(c2cccs2)CCOCC1	.	-1.5	0.0%	5.3%	24.7	.
COc1ccc(CC(=O)NNC(=O)c2ccccn2)cc1	?	11.7*	?	?	64.4	-7.0%[46.1 µM]
Oc1ccc(Br)cc1-c1cc(-c2ccco2)[nH]n1	-18.9%	8.0	.	11.7µM*	41.7	-1.8%
CC(=O)c1c(C)[nH]c(C(=O)NCC2CCCCC2)c1C	-1.9%[46.1 µM]	11.5	29.9%	13.5%	63.2*	-0.1%[46.1 µM]
CC(C)c1ccc(NC(=O)[C@@H](C)NC(=O)[C@@H]2Cc3ccccc3CN2)cc1	0.2%[46.1 µM]	10.3	8.5%	1.5%	12.2	20.9%[46.1 µM]
CCN1C(=O)c2ccccc2S(=O)c2ccc(C(=O)N3CCN(c4ccccc4)CC3)cc21 (stereo not given)	7.6%[46.1 µM]	.	.	.	.	-3.6%[46.1 µM]
Cc1cccc2nc3ccccc3nc12	?	16.8*	-28.2%	422.5%	46.1	?
Cn1cc(Br)c(C(=O)Nc2nccs2)n1	15.0%	26.8*	31.2%	69.0%	42.9*	6.5%
COc1cc(/C=N/Nc2snc(SC)c2C#N)ccc1O	-21.6%	27.5*	129.5%	47.7%	34.3	?
SMILES	MARV entry inh	CHX counter	Pf growth 96h	Pf growth 48h	Shiga inhibitor	Lassa entry inh
O=S(=O)(Nc1cccc2ncccc12)c1cccs1	?	29.0*	?	?	5.8	?
CCCCNC(=O)c1onc(CSc2ccncc2)c1C(=O)NCCCC	.	-5.9	-28.7%	?	2.2	.
CC(=O)N1CCN(CC(=O)Nc2sccc2C#N)CC1	?	-3.0	?	6.1%	-9.3	2.2%
O=C(COc1cccc2ccccc12)NNC(=O)c1cnccn1	-9.6%	-5.3	?	?	1.8	-35.3%
O=C(NC(=S)Nc1ccccc1O)c1cncc(Br)c1	-5.3%	.	.	.	.	-22.8%
CC(Oc1ccc(C(=O)NCCc2ccccc2)cc1)C(=O)O (stereo not given)	11.5%	9.5	.	38.8%	-8.9	-15.2%
CCc1ccc(NC(=O)C2(C)Cc3ccccc3C(=O)O2)cc1 (stereo not given)	?	25.7*	?	48.4%	41.2*	6.2%
Cc1csc(CNC(=O)CC2C(=O)NCCN2Cc2ccc(F)cc2Cl)n1 (stereo not given)	?	-2.2	-1.5%	2.1%	-2.9	0.3%
COc1ccc(C(C)C)cc1S(=O)(=O)N1CCN(C)CC1	-1.0%	-5.0	11.7µM*	.	-17.9	8.8%
CC(=O)Nc1ccc(S(=O)(=O)N2CCCc3ccccc32)cc1	?	-3.0	-23.3%	-13.4%	-6.4	?
CCOC(=O)C1=C(C)N=c2s/c(=C\c3ccc(OCC(=O)O)cc3)c(=O)n2C1c1ccc(Cl)cc1 (stereo not given)	?	-2.2	1.47µM*	9.28µM*	28.5	?
CCOc1ccc(N(CC(=O)Nc2ccccc2)S(C)(=O)=O)cc1	27.0%	18.6*	3.5%	41.2%	50.2*	13.2%
COc1ccc(C(=O)Nc2ccc(N3CCCC3)cc2)cc1OC	-1.0%[46.1 µM]	34.3*	?	76.0%	51.4*	-11.7%[46.1 µM]
Cc1csc(NC(=O)C2CCCCC2)n1	?	24.4*	129.3%	73.6%	.	?
COc1ccccc1CC(=O)c1ccccc1OC	0.2%[46.1 µM]	.	.	.	.	?
CCC(C)NC(=O)CSc1nnc(-c2ccc(Cl)cc2)n1N (stereo not given)	.	-1.2	-10.3%	-1.3%	3.5	.
Cc1ccccc1Nc1nc(NCc2ccco2)c2ccccc2n1	?	19.4*	4.7%	?	48.9	?
c1ccc(COc2ccc(OCCCCN3CCCC3)cc2)cc1	?	19.4*	27.5%	-31.8%	81.9*	-22.6%
CCOc1ccc(C(=O)NCC(C)C)cc1	?	21.8*	280.7%	56.6%	57.5*	15.5%
O=C(NC(=S)Nc1ccc2[nH]c(=O)[nH]c2c1)c1ccccc1[N+](=O)[O-]	2.4%	46.1*	?	25.6%	48.0*	-11.0%
Cc1c(C(=O)Nc2ccc(N3CCOCC3)cc2)cccc1[N+](=O)[O-]	13.5%[46.1 µM]	-5.3	-1.2%	-24.0%	-13.5	4.4%
CCCCCCCCCCCCCCCC(=O)OC(CC(=O)O)C[N+](C)(C)C (stereo not given)	22.4µM*!	.	-12.0%	1.0%	.	?
CC(=O)c1cccc(NC(=O)c2cc(-c3ccc(F)cc3)on2)c1	2.2%	-0.8	?	135.7%	-4.6	-6.7%
CCOc1ccc(NC(=O)CSc2ccc(-c3cccnc3)nn2)cc1	9.5%	13.7	5.86µM*	-20.4%	-5.0	-19.9%
O=c1ccn(-c2cccc(C(F)(F)F)c2)nc1-c1ccn(-c2ccccc2)n1	-5.6%	9.8	0.0%	10.4µM*	-18.3	-19.2%

Compound activity (PubChem)
